Screening results (PubChem)
This excerpt belongs to a sample that is enriched for hits.
Giardia FBPA inh: inhibitors of Giardia lamblia fructose-1,6-bisphosphate aldolase. actives 0.71% (n = 290,000). A8B2U2. Potency, µM (highest dose often 59.6 µM), actives largely listed as inhibitors. purified Giardia FBPA. AID 2451; also: nearly all actives have a fitted effect of over 55% in size
Target sequence (A8B2U2 whole entry, looked up): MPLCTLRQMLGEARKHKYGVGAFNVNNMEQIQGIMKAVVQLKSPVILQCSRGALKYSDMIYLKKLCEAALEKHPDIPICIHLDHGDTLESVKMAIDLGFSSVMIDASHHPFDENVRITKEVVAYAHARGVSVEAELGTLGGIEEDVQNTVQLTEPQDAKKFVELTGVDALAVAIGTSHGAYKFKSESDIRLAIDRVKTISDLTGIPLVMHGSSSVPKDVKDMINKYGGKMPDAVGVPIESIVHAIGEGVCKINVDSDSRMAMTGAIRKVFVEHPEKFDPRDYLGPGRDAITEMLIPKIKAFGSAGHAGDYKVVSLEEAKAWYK
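40 nM FBPA preincubated 10 min at RT with compound (up to 57.5 uM final), then substrate plus GAPDH/TPI/NAD/arsenate coupling and diaphorase/resazurin added. Fluorescence read after 20 min at RT, 525/598 nm.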
Cruzain Triton: cruzain (T. cruzi) inhibition with detergent; P25779; purified cruzain, Z-FR-AMC fluorescence, 0.01% Triton; Potency, µM, usual class: inhibitors; actives 0.43% (n = 200,000); AID 1478; also: nearly all actives have a fitted effect of over 40% in size
Target sequence (P25779 123-467 limits assumed): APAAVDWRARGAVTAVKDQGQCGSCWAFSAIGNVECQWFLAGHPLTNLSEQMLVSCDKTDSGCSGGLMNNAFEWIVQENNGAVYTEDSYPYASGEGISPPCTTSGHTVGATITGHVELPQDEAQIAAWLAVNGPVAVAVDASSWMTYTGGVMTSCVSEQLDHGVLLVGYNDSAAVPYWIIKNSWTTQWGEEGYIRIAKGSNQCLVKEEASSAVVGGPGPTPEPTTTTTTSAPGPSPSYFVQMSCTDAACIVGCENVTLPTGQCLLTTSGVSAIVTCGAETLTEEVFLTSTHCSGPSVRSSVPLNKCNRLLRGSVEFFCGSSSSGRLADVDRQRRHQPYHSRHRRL
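Compounds were screened in titration against cruzain (1.5 nM) with 0.01% Triton X-100 to counter colloidal aggregation. Activity was the AMC fluorescence increase over 60 s after adding 2 uM Z-FR-AMC at pH 5.5.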
Cruzain inh noDet: inhibitors of Trypanosoma cruzi cruzain without detergent; actives 2.3% (n = 200,000); Potency, µM, most hits filed as inhibitors; P25779; purified cruzain, Z-FR-AMC fluorescence, no detergent; also: nearly all actives have a fitted effect of over 40% in size
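Purified cruzain at 1.5 nM, pre-incubated 15 min with compound at room temperature in 100 mM sodium acetate pH 5.5, 5 mM DTT, 0.00005% Triton X-100. Reaction started with 2 uM Z-FR-AMC; AMC fluorescence increase over 60 s gives rate.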
A number is an active result; i = inactive; ? = inconclusive; nt = no result shown; [ ] = remark or other dose. Calls follow the shape of the dose curve; as a rule, active = well fitted curve in the direction sought with a large enough effect; inconclusive = small, poorly fitted or top-dose-only effect, or another doubt; inactive = no such curve, though single readings can be large; an effect the other way counts as inactive or inconclusive.

SMILES | Giardia FBPA inh | Cruzain Triton | Cruzain inh noDet
Cc1ccc(C)c(NC(=O)Cn2nnc(-c3ccc(N4CCOCC4)cc3)n2)c1 | i | nt | nt
CN1CCN(c2ncc3nc(-c4ccccc4)c(=O)n(C4CC4)c3n2)CC1 | i | 32µM | 25µM
CCOc1ccccc1CNC(=O)c1cc2n(n1)CCCN(Cc1ccc(C)cc1)C2=O | nt | i | i
CN(C)S(=O)(=O)c1cc(NC(=O)CSc2nn(-c3ccc(Cl)cc3)c(=S)s2)ccc1Cl | i | i | 25.1µM
O=C(Cn1ncc2ccsc2c1=O)N1CCN(c2ccc(Cl)cc2)CC1 | nt | i | i
COC(=O)c1ccc(O)cc1 | i | i | i
COc1cc2[nH]c(Cl)c([N+](=O)[O-])c2cc1OC | 5µM | nt | nt
NNC(=O)c1ccc(COc2ccccc2)cc1 | i | i | i
CCOC(=O)c1cc(C)n(CC2CCC(C(=O)Nc3ccc(Cl)cc3)CC2)c1C (stereo not given) | nt | i | i
COc1ccc2c(c1)Cc1sc(NC(=O)c3ccc(Cl)cc3)nc1-2 | nt | i | 3.2µM
COC(=O)c1cccc(C23CC4(C2)[C@H](CN(Cc2ccc(-c5ccccc5)cc2)[C@@H]4c2ccccc2)C3c2ccccc2)c1 (stereo not given in full) | i | i | 13µM
Cc1ccc(C(=O)OCC(=O)Nc2sc3c(c2C#N)CCC3)cc1 | i | i | 20µM
Cc1nc(S/C(=C/c2ccc(-c3cccc(Cl)c3)o2)C(=O)O)n[nH]1 | i | i | 25µM
Cc1nn2c(N)c(C#N)cnc2c1-c1ccc(Cl)cc1 | i | i | 25.1µM
CCOC(=O)C1CCCN(C(=O)c2ccc3c(c2)N(Cc2ccc(Cl)cc2)C(=O)c2ccccc2S3=O)C1 (stereo not given) | nt | i | ?
Cc1c(N)cc(N)cc1C(=O)O | 4.5µM | nt | nt
CCc1ccccc1NS(=O)(=O)c1ccc2c(c1)CCCN2C(=O)C1CCC1 | nt | i | i
Cc1nn(CCCC(=O)NCCc2ccc(Cl)cc2)c(=O)c2c1sc1ccccc12 | nt | i | i
O=C(Nc1ccc2oc(-c3ccncc3)nc2c1)c1ccc(F)cc1 | i | nt | nt
C/C(CCC(=O)OC[C@@H]1O[C@H](C#Cc2ccccc2)C=C[C@@H]1Oc1ccc(C)cc1)=N/O[C@@H](C)c1cn([C@H]2COC[C@H]2O)nn1 | i[12.9 µM] | nt | nt
COc1ccc(CCNC(=O)C(C)n2nc(C)c3sc4ccccc4c3c2=O)c(OC)c1 (stereo not given) | nt | ? | i
O=C(O)COc1ccccc1C(Nc1ccccn1)c1cc(Cl)c2cccnc2c1O (stereo not given) | ? | i | ?
Cn1nnc(NC(=S)NC(=O)c2ccco2)n1 | 1.3µM | i | i
CCn1c(C)c(C)c2cc(C(=O)NCc3ccc(OC(C)C)cc3)ccc21 | nt | i | i
COc1ccc(N(CC(C)C)S(=O)(=O)c2nnc(NC(=O)c3cccs3)s2)cc1 | nt | i | i
SMILES | Giardia FBPA inh | Cruzain Triton | Cruzain inh noDet
Cc1ccccc1NC(=O)c1ccc2c(c1)c(C)c(C)n2Cc1ccccc1 | nt | i | i
Cc1ccc(-c2csc(NC(=O)CCCc3cccs3)n2)cc1 | i | i | 7.9µM
O=C1CC(c2ccccc2)Sc2ccccc2N1Cc1ccccc1F (stereo not given) | nt | i | i
CCN(CC)CCC(c1ccc(N(C)C)cc1)c1c(OC)cc(OC)c2c(C)cc(=O)oc12 (stereo not given) | i | nt | nt
COCCn1c(NC(=S)NC(=O)C23CC4CC(CC(C4)C2)C3)cc(=O)[nH]c1=O | i | nt | nt
CCOC(=O)c1c(C)[nH]c(C(=O)COC(=O)CCSc2ccccc2)c1C | i | 25µM | i
Cn1c(=O)c2sccc2n2c(CCCC(=O)Nc3ccc(Oc4ccc(Cl)cc4)cc3)nnc12 | nt | i | i
C=C1CN(C(C(=O)OC)C(C)C)S(=O)(=O)c2ccc(F)cc21 (stereo not given) | i | nt | nt
CN1C(=O)c2ccccc2Sc2ccc(NC(=O)COc3ccc(Cl)cc3)cc21 | nt | i | ?
Cc1ccc(/C=C/C(=O)Nc2sc3c(c2C#N)CCCC3)o1 | i | i | 7.94µM
Cc1nc2ccccc2nc1-c1ccc(N=[N+]([O-])c2ccc(-c3nc4ccccc4nc3C)cc2)cc1 | nt | i | i
COC(=O)c1c(NC(=O)CN2CCN(Cc3ccc4c(c3)OCO4)CC2)sc(C)c1C | i | i | i
COc1ccc(NC(=O)c2ccco2)cc1NC(=O)C(C)(C)Oc1ccc(Cl)cc1 | nt | i | ?
O=C(NCC(c1cccs1)S(=O)(=O)c1cccs1)c1ccc(Cl)cc1 (stereo not given) | nt | i | i
COc1ccc(CN=Cc2[nH]c3ccc(Br)c(Cl)c3c2O)cc1 | ? | i | 25µM
COc1ccccc1CN(Cc1cc2cc3c(cc2[nH]c1=O)OCCO3)Cc1nnnn1Cc1ccco1 | i | i | ?
COC(=O)c1ccc(Cl)cc1NC(=O)N1CC=C(c2c[nH]c3ccccc23)CC1 | nt | i | ?
COc1ccc(C2=CSC(/N=C/c3ccc(F)cc3)=NN2)cc1 | i | i | 13µM
O=[N+]([O-])c1cc(CN2CCCC2)c2cccnc2c1O | 18µM | i | i
COc1ccc(C(=S)N2CCCCCC2)cc1 | i | 14.1µM | i
O=C(NCCc1ccccc1)c1cnc2sc(N3CCCCCC3)nn2c1=O | nt | i | i
COCCn1c(=O)cnc2cnc(OC)nc21 | i | i | i
S=c1[nH]nc(-c2cnccn2)n1-c1ccccc1 | i | i | i
CC(C)c1ccc(/C=C/C(=O)Nc2nncs2)cc1 | i | i | ?
COc1ccc(N(C(=O)c2ccc(C(C)(C)C)cc2)S(=O)(=O)c2ccc(Cl)cc2)cc1 | nt | i | 10µM
SMILES | Giardia FBPA inh | Cruzain Triton | Cruzain inh noDet
OC[C@H]1NC[C@H](O)[C@@H](O)[C@@H]1O | i | nt | nt
Cc1ccc(C)c(NC(=O)CCCN2C(=O)C(c3ccccc3)Oc3cccnc32)c1 (stereo not given) | nt | i | i
COc1cccc(N2CCN(C(=O)c3ccc(CS(=O)c4cccc(Cl)c4)o3)CC2)c1 (stereo not given) | nt | i | i
Cc1cc(C)c(NC(=O)CSc2n[nH]c(-c3ccccc3Cl)n2)c(C)c1 | nt | i | i
COc1cc(C)ccc1OCCSc1nc2ccc(NC(=O)c3ccco3)cc2s1 | nt | i | ?
COc1ccc(-c2cc(C(=O)OCC(=O)c3ccc(C)c([N+](=O)[O-])c3)c3ccccc3n2)cc1 | i | i | 10µM
O=C(O)c1ccc(/C=N\N=C2c3ccccc3-c3ccccc32)cc1 | nt | i | i
COC(=O)c1oc2ccc(Br)cc2c1NC(=O)c1ccccc1 | i | i | 12.6µM
Cc1ccn2c(c1)nc(=O)c1cc(S(=O)(=O)N3CCC(C)CC3)c(Cl)cc12 | nt | i | i
C(=C\c1ccccc1)/C=N/Nc1nc(N2CCCCC2)nc(N2CCCCC2)n1 | i | i | 3.98µM
COC(=O)C1=NN(c2ccccc2)C2(S1)SC(C(C)=O)=C(C)N2c1ccccc1 (stereo not given) | i | i | i
